Reference: PubChem BioAssay AID2284323 (EPA ToxCast)
Active and inactive are the calls of the source. Rule for the calls: active = hit-call score of the fitted dose curve at least 0.9, where 1 is the maximum; inactive = score below 0.9.

What follows are compounds tested on NCBI gene 447152 (assay: CCTE_GLTED_xIYD: CCTE's Xenopus Iodotyrosine Deiodinase (xIYD) Inhibition Assay, Great Lakes Toxicology and Ecology Division (GLTED) Lab).
Description: CCTE_GLTED_xIYD is a cell-free, single-readout assay that uses Xenopus (frog) iodotyrosine deiodinase (xIYD) enzyme from liver microsomes. Assay is based on iodide release measured by the Sandell-Kolthoff method and is run in 96-well plate format with assay plates run in triplicate (n=3) with measurements taken at 3 hours after chemical dosing. Platewise-normalization was used based on positive control (3-Nitro-L-tyrosine, MNT) and negative/solvent controls (DMSO, NaOH).CCTE_GLTED_xIYD is the assay component measured from the CCTE_GLTED_xIYD assay. It measures substrate involved in regulation of catalytic activity using spectrophotometry. The assay measures the deiodination activity of Xenopus (frog) IYD on the substrate monoiodotyrosine (MIT). After 3h incubation of substrate, enzyme, and test chemical, the components are applied to a 96-well Dowex column. Free iodide is not retained by the column and is separated from interfering assay components. The free iodide is measured by the Sandell-Kolthoff reaction in which the rate of reduction of cerium (Ce+4 to Ce+3) by arsenic (As+3 to As+5) is increased by the presence of iodide. This is observed as the loss of yellow color in the reaction and the quantified by the change in absorbance at 420 nm. The change in reaction rate is proportional to the amount of iodide present.Data from the assay component CCTE_GLTED_xIYD was analyzed at the assay endpoint CCTE_GLTED_xIYD in the positive analysis fitting direction relative to DMSO as the negative control and baseline of activity. Using a type of enzyme reporter, loss-of-signal activity can be used to understand iodotyrosine deiodinase activity. To generalize the intended target to other relatable targets, this assay endpoint is annotated to the 'dehalogenase' intended target family, where the subfamily is 'iodotyrosine deiodinase'.
Human transthyretin (TTR) assay, developed at Great Lakes Toxicology and Ecology Division (GLTED) within the EPA's Center for Computational Toxicology and Exposure (CCTE), is designed to test the chemicals' ability to displace T4 from the TTR protein. TTR (0.125uM) is incubated in presence of test chemical for 2 hours during which disrupting chemicals displace ANSA from the TTR protein. Results read fluorescence at 380 excitation and 475 emission.
In the case of O=C(O)C(F)(F)OC(F)(F)C(F)(F)OC(F)(F)C(F)(F)OC(F)(F)C(F)(F)C(F)(F)C(F)(F)F, the AC50 is reported as 93.8 µM (active).
With O=C(O)C(F)(F)C(F)(F)C(F)(F)C(F)(F)C(F)(F)C(F)(F)C(F)(F)C(F)(F)C(F)(F)C(F)F the AC50 was 64.2 µM (active).
N[C@@H](Cc1ccc(O)c([N+](=O)[O-])c1)C(=O)O was tested, and the AC50 was 0.113 µM (active).
With O=P(O)(O)CCC(F)(F)C(F)(F)C(F)(F)C(F)(F)C(F)(F)C(F)(F)C(F)(F)C(F)(F)F the AC50 was 65.4 µM (active).
In the case of O=S(=O)(O)C(F)(F)C(F)(F)C(F)(F)C(F)(F)C(F)(F)C(F)(F)C(F)(F)F, the AC50 is reported as 19.8 µM (active).
O=C(O)C(F)(F)C(F)(F)C(F)(F)C(F)(F)C(F)(F)C(F)(F)C(F)(F)C(F)(F)Cl was tested, and the AC50 was 38.9 µM (active).
For O=C(O)CCC(F)(F)C(F)(F)C(F)(F)C(F)(F)C(F)(F)C(F)(F)C(F)(F)F, the outcome was “inactive”.
O=S(=O)(Cl)C(F)(F)C(F)(F)C(F)(F)C(F)(F)C(F)(F)C(F)(F)C(F)(F)C(F)(F)F was tested, and the outcome was “inactive”.
For O=C(Cl)C(F)(F)C(F)(F)C(F)(F)C(F)(F)C(F)(F)C(F)(F)C(F)(F)C(F)(F)F, the outcome was “inactive”.
